According to PubChem BioAssay (Tox21):
Several values for one entry are separate records, joined by “and”; a condition that tells them apart may be missing. Equal entries are not always repeated. Results filed as inconclusive are left out. Some compounds were tested as several samples or in several runs, with calls that do not always agree. Activity calls are given as the source filed them. Unless noted, calls come from the whole dose curve; as a rule, active = well fitted curve in the direction sought with a large enough effect in the repeat runs; inconclusive = weak or mixed curves; inactive = no such curve, though single readings can be large; an effect the other way counts as inactive or inconclusive.

Experiments:
[1] = qHTS assay to identify small molecule agonists of the sonic hedgehog signaling (Shh) pathway (AID 1259368; calls by dose curve;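 note: NIH/3T3-derived 3T3Gli1-Luc cells carrying a stable Gli1-driven firefly luciferase reporter; series mostly up to about 92 µM; nearly all actives have a fitted effect of over 15% in size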)
How it was run: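 3T3Gli1-Luc (NIH/3T3 clone, stable Gli1-Luc); 4 hr pre-incubation, then cpd in DMSO 24 hr, 37 C/5% CO2; luciferase reagent 30 min RT; luminescence.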

[2] = qHTS assay to identify small molecule antagonists of the sonic hedgehog signaling (Shh) pathway (AID 1259369; calls by dose curve; note: nearly all actives have a fitted effect of over 45% in size; note: potency is the fitted concentration of half-maximal effect)
How it was run: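 3T3Gli1-Luc, conditioned-medium-stimulated, 24hr cpd, 37C/5% CO2; Gli1-driven firefly Luc luminescence after 30min RT with luciferase reagent. Cells plated 4hr before cpd.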

[3] = qHTS assay to identify small molecule agonists of the androgen receptor (AR) signaling pathway in the presence of an antagonist - cell viability counter screen (AID 1259379); note: nearly all actives have a fitted effect of over 25% in size; note: potency is the fitted concentration of half-maximal effect
How it was run: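 Cells: MDA-kb2 (MMTV-luc, AR and GR elements), 3,000/well, 5 hr settle. Added: nilutamide 3.0uM final, then compounds (15 conc.). Incubation: 16 hr, 37C, no CO2. Read-out: CellTiter-Fluor, 1 hr, fluorescence.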

[4] = qHTS assay to identify small molecule agonists of the estrogen receptor beta (ER-beta) signaling pathway - cell viability counter screen (AID 1259380); note: nearly all actives have a fitted effect of over 30% in size; note: potency is the fitted concentration of half-maximal effect
How it was run: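 HEK293T ER-beta-UAS-bla; 2% CS-FBS; 6 hr pre-plate, 16 hr cpd at 37C/5% CO2; LiveBLAzer read first, then CellTiter-Glo 30 min RT, luminescence.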

[5] = qHTS assay to identify small molecule antagonists of the estrogen receptor beta (ER-beta) signaling pathway - cell viability counter screen (AID 1259382); note: series mostly up to about 92 µM; nearly all actives have a fitted effect of over 55% in size
How it was run: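 Cells: ER-beta-UAS-bla HEK293T, 2,000/well, 2% CS-FBS, 6 hr settle. Cpd + E2 (1nM final), 16 hr, 37C/5% CO2. Bla FRET substrate 2 hr RT, then CellTiter-Glo 30 min RT, luminescence.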

[6] = qHTS assay to identify small molecule agonists or antagonists of the thyroid stimulating hormone receptor (TSHR) signaling pathway - wild type cell line counter screen (AID 1259384; calls by dose curve)
How it was run: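 Wild-type HEK293 cells were plated 18 h at 37 C/5% CO2, pin-dosed with compound plus Ro20-1724 medium, held 30 min at room temperature, then given cAMP-d2 and anti-cAMP-cryptate; fluorescence was read after 1 h. Fifteen concentrations, triplicate.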

[7] = biological target: Thyrotropin receptor (Homo sapiens) (UniProt P16473); assay: qHTS assay to identify small molecule antagonists of the thyroid stimulating hormone receptor (TSHR) signaling pathway (AID 1259385; calls by dose curve; note: nearly all actives have a fitted effect of over 20% in size)
How it was run: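 TSHR-HEK293 cells were plated and held 18 h at 37C/5% CO2, then given compound plus Ro20-1724 and stimulated with TSH at 1.5 ng/mL final. After 30 min at room temperature, cAMP was detected with cAMP-d2/anti-cAMP-cryptate (1 h) by fluorescence.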

[8] = qHTS assay to identify small molecule agonists of the estrogen receptor alpha (ER-alpha) signaling pathway in the presence of an antagonist - cell viability counter screen (AID 1259386);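 note: series mostly up to about 92 µM; cells exposed to compounds for 22 h at 37 °C before the viability read; nearly all actives have a fitted effect of over 30% in size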
How it was run: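 VM7Luc4E2, stripped-serum pre-culture 5 d; 24hr plating; +ICI-182,780 10.0nM final; cpds 15 conc, 22hr, 37C/5% CO2; CellTiter-Fluor added at 21hr, fluorescence 1hr later.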

[9] = biological target: Progesterone receptor (Homo sapiens) (UniProt P06401); assay: qHTS assay to identify small molecule agonists of the progesterone receptor (PR) signaling pathway (AID 1346784; calls by dose curve; note: nearly all actives have a fitted effect of over 30% in size)
How it was run: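 PR-UAS-bla HEK 293T cells (beta-lactamase reporter under UAS) in 2% charcoal-stripped FBS, dosed with 23 nL compound after 6 hr, incubated 16hr at 37C. LiveBLAzer B/G FRET substrate added, fluorescence read after 2 hours.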

[10] = biological target: Progesterone receptor (Homo sapiens) (UniProt P06401); assay: qHTS assay to identify small molecule antagonists of the progesterone receptor (PR) signaling pathway (AID 1346795; active = well fitted inhibition curve with a large enough effect in the signal ratio in the repeat runs, not every such curve was filed as active; the % refers to the signal ratio; note: potency is the fitted concentration of half-maximal effect)
How it was run: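 PR-UAS-bla HEK293T cells with beta-lactamase reporter under UAS control, in 2% charcoal-stripped FBS, treated with compounds plus 1 nM promegestone (R5020, final) for 16 hr at 37C. Read-out: FRET beta-lactamase substrate fluorescence after 2 hr at room temperature.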

[11] = qHTS assay to identify small molecule antagonists of the progesterone receptor (PR) signaling pathway - cell viability counter screen (AID 1346798); note: series mostly up to about 92 µM; nearly all actives have a fitted effect of over 50% in size
How it was run: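 PR-UAS-bla HEK293T cells, 3,000/well in 2% charcoal-stripped FBS medium, dosed with compounds plus R5020 agonist and incubated 16 h at 37C. Viability then measured in the same wells by CellTiter-Glo luminescence after 30 min at RT.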

[12] = qHTS assay to identify small molecule agonists of the progesterone receptor (PR) signaling pathway - cell viability counter screen (AID 1346799; calls by dose curve; note: nearly all actives have a fitted effect of over 45% in size)
How it was run: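 Counter screen in the PR-UAS-bla HEK293T wells (2% charcoal-stripped FBS, 16 h compound exposure at 37 C) after the bla read. CellTiter-Glo added, 30 min at room temperature, luminescence read as cell viability.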

[13] = qHTS assay to identify small molecule antagonists of the TGF-beta/Smad signaling pathway - cell viability counter screen (AID 1346824); note: nearly all actives have a fitted effect of over 50% in size
How it was run: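 SBE-bla HEK 293T cells were plated overnight at 37 C, then given compounds in DMSO plus TGF-beta1 (added as 0.25 ng/mL solution) for 5 hr. After the bla read, CellTiter-Glo was added to the same wells and luminescence read after 30 min at room temperature.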

[14] = qHTS assay to identify small molecule agonists of the TGF-beta/Smad signaling pathway - cell viability counter screen (AID 1346829); note: top concentration of the series differs between compounds; nearly all actives have a fitted effect of over 45% in size
How it was run: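 In parallel with the Smad reporter read, viability of HEK 293T cells stably carrying SBE-bla is quantified by ATP luminescence following 5 hr compound treatment.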

[15] = qHTS assay to identify small molecule agonists of the TGF-beta/Smad signaling pathway (AID 1346859; active = well fitted activation curve with a large enough effect in the signal ratio in the repeat runs, not every such curve was filed as active; the % refers to the signal ratio; note: series mostly up to about 77 µM)
How it was run: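 SBE-bla HEK293T cells plated overnight, then compound exposure for 5 h at 37 C. Beta-lactamase reporter read with LiveBLAzer B/G FRET substrate after 2 h at room temperature, fluorescence at 405 nm excitation, 460/530 nm emission.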

[16] = biological target: Estrogen receptor beta (Homo sapiens) (UniProt Q92731); assay: qHTS assay to identify small molecule agonists of the estrogen receptor beta (ER-beta) signaling pathway (AID 1259377; active = well fitted activation curve with a large enough effect in the signal ratio in the repeat runs, not every such curve was filed as active; the % refers to the signal ratio)
How it was run: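 ER-beta-UAS-bla HEK293T cells in medium with 2% charcoal-stripped FBS were exposed to compounds for 16 h at 37C. Beta-lactamase reporter activity was read as fluorescence after 2 h with LiveBLAzer B/G FRET substrate at room temperature.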

[17] = biological target: Estrogen receptor beta (Homo sapiens) (UniProt Q92731); assay: qHTS assay to identify small molecule antagonists of the estrogen receptor beta (ER-beta) signaling pathway (AID 1259378; active = well fitted inhibition curve with a large enough effect in the signal ratio in the repeat runs, not every such curve was filed as active; the % refers to the signal ratio)
How it was run: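 ER-beta-UAS-bla HEK293T (GripTite) cells in 2% charcoal-stripped FBS medium were preincubated 6 hr at 37C, dosed with compound, then stimulated with 1 nM E2 (final) for 16 hr; beta-lactamase reporter read by B/G FRET fluorescence after 2 hr substrate loading.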

[18] = biological target: Estrogen receptor (Homo sapiens) (UniProt P03372); assay: qHTS assay to identify small molecule agonists of the estrogen receptor alpha (ER-alpha) signaling pathway in the presence of an antagonist (AID 1259383; calls by dose curve; note: top concentration of the series differs between compounds; nearly all actives have a fitted effect of over 15% in size)
How it was run: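 VM7Luc4E2, endog. ER-alpha + 4×ERE-luc; charcoal-stripped FBS, phenol red-free, 5 d; 24hr plating; +10.0nM ICI-182,780 (final); cpds 15 conc, 22hr, 37C/5% CO2; ONE-Glo luminescence.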

[19] = biological target: Thyrotropin-releasing hormone receptor (Homo sapiens) (UniProt P34981); assay: qHTS assay to identify small molecule antagonists of the thyrotropin-releasing hormone receptor (TRHR) signaling pathway (AID 1346877; active = well fitted inhibition curve with a large enough effect in the repeat runs, not every such curve was filed as active; note: series mostly up to about 51 µM)
How it was run: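 Intracellular calcium fluorescence, read kinetically every second over 3 min, reports TRH-evoked signalling in HEK293 cells carrying TRHR. Test compounds were added 5 min ahead of a 1 nM TRH challenge.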

Measured: Potency

Estrogen receptor beta (Homo sapiens), sequence (Q92731 whole entry, looked up): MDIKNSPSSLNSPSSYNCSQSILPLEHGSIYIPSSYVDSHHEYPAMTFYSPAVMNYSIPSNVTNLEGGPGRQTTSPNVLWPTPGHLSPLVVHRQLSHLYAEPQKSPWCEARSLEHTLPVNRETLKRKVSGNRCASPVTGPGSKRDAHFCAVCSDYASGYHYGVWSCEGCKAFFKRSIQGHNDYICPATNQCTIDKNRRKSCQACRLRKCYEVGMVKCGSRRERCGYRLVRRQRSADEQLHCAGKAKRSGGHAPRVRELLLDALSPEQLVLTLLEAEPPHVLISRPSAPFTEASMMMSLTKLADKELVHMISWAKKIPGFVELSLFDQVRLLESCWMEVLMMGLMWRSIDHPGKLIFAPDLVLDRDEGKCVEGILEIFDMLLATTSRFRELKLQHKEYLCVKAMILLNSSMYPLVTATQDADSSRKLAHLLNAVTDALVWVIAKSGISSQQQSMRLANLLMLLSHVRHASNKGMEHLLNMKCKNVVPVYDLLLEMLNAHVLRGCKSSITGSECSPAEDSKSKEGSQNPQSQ
Progesterone receptor (Homo sapiens), sequence (P06401 whole entry, looked up): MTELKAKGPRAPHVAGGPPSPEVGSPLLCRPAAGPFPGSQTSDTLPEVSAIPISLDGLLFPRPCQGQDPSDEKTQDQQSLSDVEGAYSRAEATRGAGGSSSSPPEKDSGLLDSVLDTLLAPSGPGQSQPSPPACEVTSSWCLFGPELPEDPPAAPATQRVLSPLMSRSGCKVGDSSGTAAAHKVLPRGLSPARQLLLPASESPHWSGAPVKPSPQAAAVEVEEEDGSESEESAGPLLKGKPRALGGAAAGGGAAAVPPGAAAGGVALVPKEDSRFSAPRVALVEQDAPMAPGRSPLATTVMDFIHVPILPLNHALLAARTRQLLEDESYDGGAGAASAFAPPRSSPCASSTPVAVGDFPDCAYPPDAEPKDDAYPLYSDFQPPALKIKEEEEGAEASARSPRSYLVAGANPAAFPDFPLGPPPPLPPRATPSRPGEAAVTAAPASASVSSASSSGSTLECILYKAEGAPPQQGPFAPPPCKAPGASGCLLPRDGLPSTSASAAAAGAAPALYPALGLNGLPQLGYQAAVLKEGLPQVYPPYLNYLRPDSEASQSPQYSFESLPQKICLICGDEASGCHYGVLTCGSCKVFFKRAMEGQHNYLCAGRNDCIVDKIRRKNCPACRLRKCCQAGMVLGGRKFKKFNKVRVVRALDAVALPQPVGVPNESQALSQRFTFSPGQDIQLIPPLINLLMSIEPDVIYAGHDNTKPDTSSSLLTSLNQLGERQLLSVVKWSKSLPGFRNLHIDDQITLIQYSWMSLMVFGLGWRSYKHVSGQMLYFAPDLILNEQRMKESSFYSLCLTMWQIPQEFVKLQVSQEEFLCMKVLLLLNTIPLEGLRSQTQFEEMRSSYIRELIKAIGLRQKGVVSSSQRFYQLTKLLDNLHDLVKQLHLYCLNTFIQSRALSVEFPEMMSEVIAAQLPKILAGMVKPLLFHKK
Thyrotropin-releasing hormone receptor (Homo sapiens), sequence (P34981 whole entry, looked up): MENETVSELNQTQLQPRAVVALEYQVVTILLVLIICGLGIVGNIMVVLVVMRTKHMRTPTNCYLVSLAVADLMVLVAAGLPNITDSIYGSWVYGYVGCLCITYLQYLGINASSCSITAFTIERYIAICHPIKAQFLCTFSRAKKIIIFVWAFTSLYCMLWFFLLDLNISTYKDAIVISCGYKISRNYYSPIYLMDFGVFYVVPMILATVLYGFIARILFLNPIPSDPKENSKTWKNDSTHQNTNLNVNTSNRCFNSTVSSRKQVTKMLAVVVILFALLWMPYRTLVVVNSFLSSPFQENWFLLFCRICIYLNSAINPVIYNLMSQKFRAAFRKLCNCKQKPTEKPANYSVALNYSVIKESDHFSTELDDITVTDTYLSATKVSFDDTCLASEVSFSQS
Estrogen receptor (Homo sapiens), sequence (P03372 whole entry, looked up): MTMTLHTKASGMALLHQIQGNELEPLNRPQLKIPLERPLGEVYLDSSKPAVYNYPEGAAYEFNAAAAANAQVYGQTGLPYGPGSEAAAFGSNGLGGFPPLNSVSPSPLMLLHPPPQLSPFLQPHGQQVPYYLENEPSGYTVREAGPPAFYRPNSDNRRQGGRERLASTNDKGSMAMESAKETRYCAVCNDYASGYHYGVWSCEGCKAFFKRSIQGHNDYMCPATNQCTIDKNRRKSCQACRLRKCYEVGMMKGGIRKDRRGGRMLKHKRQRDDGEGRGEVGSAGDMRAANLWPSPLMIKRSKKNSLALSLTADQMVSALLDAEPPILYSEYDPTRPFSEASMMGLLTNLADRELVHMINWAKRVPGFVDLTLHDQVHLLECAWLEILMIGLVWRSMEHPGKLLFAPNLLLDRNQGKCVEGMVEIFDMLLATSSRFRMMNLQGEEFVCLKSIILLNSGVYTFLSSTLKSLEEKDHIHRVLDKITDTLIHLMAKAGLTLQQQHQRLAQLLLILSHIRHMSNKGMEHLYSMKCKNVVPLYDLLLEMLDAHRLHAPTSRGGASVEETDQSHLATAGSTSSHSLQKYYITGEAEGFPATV
Thyrotropin receptor (Homo sapiens), sequence (P16473 whole entry, looked up): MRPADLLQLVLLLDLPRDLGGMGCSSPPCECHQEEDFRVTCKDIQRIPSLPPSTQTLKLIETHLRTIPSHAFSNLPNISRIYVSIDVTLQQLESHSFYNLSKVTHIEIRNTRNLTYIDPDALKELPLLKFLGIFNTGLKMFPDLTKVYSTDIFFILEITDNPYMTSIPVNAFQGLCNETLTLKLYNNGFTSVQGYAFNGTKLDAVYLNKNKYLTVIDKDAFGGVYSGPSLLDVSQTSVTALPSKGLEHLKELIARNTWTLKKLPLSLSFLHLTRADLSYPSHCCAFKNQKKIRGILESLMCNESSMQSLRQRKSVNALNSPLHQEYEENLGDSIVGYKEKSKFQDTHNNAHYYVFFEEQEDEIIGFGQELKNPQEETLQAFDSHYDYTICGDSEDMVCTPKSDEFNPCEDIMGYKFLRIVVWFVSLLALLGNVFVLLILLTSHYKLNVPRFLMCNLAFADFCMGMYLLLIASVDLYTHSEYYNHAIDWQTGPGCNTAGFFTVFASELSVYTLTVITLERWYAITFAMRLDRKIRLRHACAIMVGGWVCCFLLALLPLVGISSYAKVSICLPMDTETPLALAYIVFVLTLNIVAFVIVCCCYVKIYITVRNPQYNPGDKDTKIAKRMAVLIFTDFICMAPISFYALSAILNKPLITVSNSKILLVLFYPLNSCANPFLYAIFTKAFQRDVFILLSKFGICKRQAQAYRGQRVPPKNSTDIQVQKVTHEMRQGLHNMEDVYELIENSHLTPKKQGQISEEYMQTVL

Cc1ccc(N)cc1
not listed: [16] | [17] | [18] | [19]
inactive: all other assays above

COc1nc(NC(C)C)nc(NC(C)C)n1
not listed: [2]
inactive: all other assays above

C/C=C/c1ccc2c(c1)OCO2
not listed: [16] | [17] | [18] | [19]
inactive: all other assays above

O=C(O)CCCc1ccc(N(CCCl)CCCl)cc1
not listed: [16] | [17] | [18]
inactive: all other assays above

CN(C)C(=O)Cl
not listed: [16] | [17] | [18]
inactive: all other assays above

Cl[C@H]1OCCO[C@@H]1Cl
not listed: [16] | [17] | [18]
inactive: all other assays above

C=CCN=C=S
not listed: [11] | [16] | [17] | [18] | [19]
inactive: all other assays above

CCCCCCCCCCCCCCCCCC(=O)O
17.1 µM (active) and inactive: [2]
10.8 µM (active) and inactive: [10]
not listed: [6] | [7] | [16] | [17] | [18] | [19]
inactive: all other assays above

CCCOC(=O)c1ccccc1C(=O)OCCC
not listed: [6] | [7] | [16] | [17]
inactive: all other assays above

CCOP(=S)(OCC)Oc1ccc([N+](=O)[O-])cc1
not listed: [10] | [12] | [16] | [17] | [18]
inactive: all other assays above

O=C(O)Cc1ccccc1
not listed: [6] | [7] | [16] | [17] | [18]
inactive: all other assays above

Sc1ccccc1
not listed: [16] | [17]
inactive: all other assays above

Cc1ccccc1N
not listed: [16] | [17] | [18] | [19]
inactive: all other assays above

CCNc1nc(Cl)nc(NC(C)C)n1
not listed: [2] | [18]
inactive: all other assays above

Cl/C=C/Cl
not listed: [16] | [17] | [18]
inactive: all other assays above

CCOP(=S)(OCC)Oc1cc(C)nc(C(C)C)n1
not listed: [16] | [17] | [18]
inactive: all other assays above

OCCCCO
not listed: [16] | [17] | [18]
inactive: all other assays above

Oc1ccc(Cl)cc1
not listed: [16] | [17] | [18]
inactive: all other assays above

C[C@H]1C(=O)O[C@@H]2CCN3CC=C(COC(=O)[C@](C)(O)[C@]1(C)O)[C@H]23
not listed: [9] | [10] | [16] | [17]
inactive: all other assays above

COS(=O)(=O)OC
not listed: [6] | [7] | [16] | [17] | [18]
inactive: all other assays above

COc1cc(-c2ccc(N)c(OC)c2)ccc1N
inactive and 52 µM (active): [3]
active: [2] 6.78 µM and 8.24 µM | [4] 14.7 µM | [10] 48.8 µM and 27.3 µM and 46.3 µM
not listed: [6] | [7] | [11] | [16] | [17] | [18]
inactive: all other assays above

ClC(Cl)c1ccccc1
not listed: [6] | [7] | [16] | [17] | [18]
inactive: all other assays above

[N-]=[N+]=CC(=O)OC[C@H](N)C(=O)O
not listed: [16] | [17] | [18] | [19]
inactive: all other assays above

O=P1(NCCCl)OCCCN1CCCl (stereo not drawn)
not listed: [16] | [17] | [18]
inactive: all other assays above

CNC(=O)Oc1cccc2ccccc12
active: [2] 12.1 µM and 9.44 µM | [10] 27.1 µM and 30.6 µM
not listed: [16] | [17] | [18]
inactive: all other assays above

CNC(=O)O/N=C/C(C)(C)SC
not listed: [16] | [17] | [18]
inactive: all other assays above
